A short description of assay [1]: binders of probe aFSTL3 on microarray, primary screen, stem cell growth factor project, biochemical, small-molecule microarray, fluorescence 635/667 (AID 1064).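 Also: measures binding of the biotinylated anti-FSTL3 antibody to printed compounds.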 The settings on record: higher = more signal.
Assay [2] in a line: binders from COS7 lysate, DM2A8 probe, primary screen, torsin A project, cell lysate, small-molecule microarray, fluorescence 635/667 (AID 1065). The settings on record: higher = more signal, COS7 lysate expressing mutant human TOR1A.
A short description of assay [3]: binders of probe aFGF2 on microarray, primary screen, stem cell growth factor project, biochemical, small-molecule microarray, fluorescence 635/667 (AID 1067).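 Also: measures binding of biotinylated aFGF2 protein to printed compounds on slides; z-score merges feature fluorescence and signal-to-noise across triplicate slides.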 The conditions noted are these: higher = more signal.
The nature of assay [4]: binders of probe aFGF10 on microarray, primary screen, stem cell growth factor project, biochemical, small-molecule microarray, fluorescence 635/667 (AID 1071).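 Also: score merges 667 nm spot intensity and signal to noise from triplicate slides.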 The conditions noted are these: higher = more signal.
The target in assay [5] is Neurogenic locus notch homolog protein 2 (Homo sapiens) (UniProt Q04721). The assay is described as follows: Notch2 binders on small-molecule microarrays, primary screen, biochemical, small-molecule microarray, 635 nm fluorescence, stem cell growth factors (AID 1073). The settings on record: Notch2 binding, higher = more signal.
Chain of Neurogenic locus notch homolog protein 2 (Homo sapiens) (Q04721 whole entry, looked up, canonical isoform): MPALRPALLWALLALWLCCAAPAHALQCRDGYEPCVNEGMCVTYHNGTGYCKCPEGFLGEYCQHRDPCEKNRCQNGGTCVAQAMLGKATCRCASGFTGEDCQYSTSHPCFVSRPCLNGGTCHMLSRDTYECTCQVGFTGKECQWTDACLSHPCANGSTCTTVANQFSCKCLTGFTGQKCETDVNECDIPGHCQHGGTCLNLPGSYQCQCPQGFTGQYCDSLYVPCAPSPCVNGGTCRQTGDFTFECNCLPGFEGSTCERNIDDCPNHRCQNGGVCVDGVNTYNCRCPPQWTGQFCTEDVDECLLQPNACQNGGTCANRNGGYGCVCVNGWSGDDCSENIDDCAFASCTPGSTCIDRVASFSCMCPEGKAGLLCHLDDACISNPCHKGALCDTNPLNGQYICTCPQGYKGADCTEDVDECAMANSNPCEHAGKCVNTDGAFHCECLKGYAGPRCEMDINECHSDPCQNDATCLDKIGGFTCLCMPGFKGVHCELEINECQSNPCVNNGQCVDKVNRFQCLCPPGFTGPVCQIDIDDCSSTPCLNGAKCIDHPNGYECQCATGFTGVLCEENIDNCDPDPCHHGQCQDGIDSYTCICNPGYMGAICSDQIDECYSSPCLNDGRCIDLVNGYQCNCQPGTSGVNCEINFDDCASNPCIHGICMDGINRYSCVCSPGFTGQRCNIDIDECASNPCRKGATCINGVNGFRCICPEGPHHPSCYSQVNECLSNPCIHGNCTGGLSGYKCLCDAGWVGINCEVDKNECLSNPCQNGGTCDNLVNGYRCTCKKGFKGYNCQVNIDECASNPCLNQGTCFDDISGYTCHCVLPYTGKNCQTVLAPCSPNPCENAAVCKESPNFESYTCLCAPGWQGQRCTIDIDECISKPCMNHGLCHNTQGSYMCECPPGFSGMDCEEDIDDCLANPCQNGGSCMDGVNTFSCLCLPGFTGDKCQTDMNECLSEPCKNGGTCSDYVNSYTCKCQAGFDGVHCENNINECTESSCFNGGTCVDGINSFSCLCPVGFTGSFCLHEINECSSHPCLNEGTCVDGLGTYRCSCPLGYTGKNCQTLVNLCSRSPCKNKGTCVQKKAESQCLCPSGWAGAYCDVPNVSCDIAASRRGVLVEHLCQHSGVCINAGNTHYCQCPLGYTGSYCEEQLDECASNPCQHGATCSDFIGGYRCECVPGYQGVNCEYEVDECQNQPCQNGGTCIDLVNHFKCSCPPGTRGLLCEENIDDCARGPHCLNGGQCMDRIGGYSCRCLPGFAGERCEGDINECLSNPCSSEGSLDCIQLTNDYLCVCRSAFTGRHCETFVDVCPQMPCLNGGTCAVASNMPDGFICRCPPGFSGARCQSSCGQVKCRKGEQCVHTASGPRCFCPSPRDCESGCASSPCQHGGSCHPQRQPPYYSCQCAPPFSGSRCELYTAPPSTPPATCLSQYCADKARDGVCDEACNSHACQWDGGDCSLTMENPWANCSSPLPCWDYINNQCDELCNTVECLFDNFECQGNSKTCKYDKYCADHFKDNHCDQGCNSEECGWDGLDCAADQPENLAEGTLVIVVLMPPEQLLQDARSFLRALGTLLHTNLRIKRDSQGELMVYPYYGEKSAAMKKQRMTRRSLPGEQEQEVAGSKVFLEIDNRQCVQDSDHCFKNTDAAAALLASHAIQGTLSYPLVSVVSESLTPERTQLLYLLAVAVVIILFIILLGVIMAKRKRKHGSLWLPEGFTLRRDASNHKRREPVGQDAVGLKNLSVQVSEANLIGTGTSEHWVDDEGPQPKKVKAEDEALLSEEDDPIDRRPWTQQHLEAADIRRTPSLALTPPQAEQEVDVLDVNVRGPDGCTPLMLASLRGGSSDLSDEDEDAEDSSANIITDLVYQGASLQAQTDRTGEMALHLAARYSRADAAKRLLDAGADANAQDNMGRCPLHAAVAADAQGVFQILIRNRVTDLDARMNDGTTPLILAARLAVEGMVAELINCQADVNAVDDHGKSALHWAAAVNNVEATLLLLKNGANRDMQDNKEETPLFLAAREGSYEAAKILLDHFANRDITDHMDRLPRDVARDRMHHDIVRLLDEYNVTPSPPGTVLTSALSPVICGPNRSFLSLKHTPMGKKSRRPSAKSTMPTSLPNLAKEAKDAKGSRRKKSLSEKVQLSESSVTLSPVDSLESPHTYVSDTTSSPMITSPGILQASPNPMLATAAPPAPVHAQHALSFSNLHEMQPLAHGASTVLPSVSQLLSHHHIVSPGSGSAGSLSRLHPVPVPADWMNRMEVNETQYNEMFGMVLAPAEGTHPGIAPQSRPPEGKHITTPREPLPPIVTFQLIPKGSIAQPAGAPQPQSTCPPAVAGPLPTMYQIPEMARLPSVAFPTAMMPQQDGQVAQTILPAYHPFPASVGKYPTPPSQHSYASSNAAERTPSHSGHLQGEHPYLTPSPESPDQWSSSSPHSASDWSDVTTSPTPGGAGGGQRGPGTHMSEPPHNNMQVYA
For assay [6], the target named is Pro-neuregulin-1, membrane-bound isoform (Homo sapiens) (UniProt Q02297). The assay is described as follows: NRG1 binders on small-molecule microarrays, primary screen, psychiatric disease protein project, biochemical, small-molecule microarray, fluorescence 635/667 (AID 1075).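 Also: score combines 667 nm spot fluorescence with signal to noise.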 The settings on record: NRG1 binding, 635 nm fluorescence, higher = more signal.
Chain of Pro-neuregulin-1, membrane-bound isoform (Homo sapiens) (Q02297 whole entry, looked up, the tested form may be a part, canonical isoform): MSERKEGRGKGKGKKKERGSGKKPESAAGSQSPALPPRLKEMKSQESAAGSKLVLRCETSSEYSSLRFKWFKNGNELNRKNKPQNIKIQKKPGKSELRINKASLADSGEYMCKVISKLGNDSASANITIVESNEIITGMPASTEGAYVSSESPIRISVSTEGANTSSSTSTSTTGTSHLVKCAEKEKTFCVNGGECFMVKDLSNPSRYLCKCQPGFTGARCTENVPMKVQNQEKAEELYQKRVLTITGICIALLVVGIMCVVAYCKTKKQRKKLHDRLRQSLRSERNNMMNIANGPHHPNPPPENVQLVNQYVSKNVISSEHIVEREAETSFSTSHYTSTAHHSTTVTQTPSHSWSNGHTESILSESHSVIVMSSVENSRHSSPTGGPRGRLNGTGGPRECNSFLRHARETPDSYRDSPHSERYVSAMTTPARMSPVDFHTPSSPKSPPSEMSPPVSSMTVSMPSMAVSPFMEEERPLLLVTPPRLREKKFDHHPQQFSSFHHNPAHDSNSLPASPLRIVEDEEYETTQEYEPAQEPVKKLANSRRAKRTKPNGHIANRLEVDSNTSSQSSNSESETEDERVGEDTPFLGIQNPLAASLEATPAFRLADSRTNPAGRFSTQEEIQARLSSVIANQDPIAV
Assay [7] has as its system Neuregulin-1 EGF-like domain. As to the kind of experiment: binders of neuregulin-1 EGF-like domain, primary screen, biochemical, small-molecule microarray, 635 nm fluorescence (AID 1081).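 Also: binding of the protein to compounds printed on small-molecule microarray slides.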 The conditions noted are these: small-molecule microarray binding, higher = more signal.
Assay [8] is described as follows: FRG1 promoter luciferase signal modulators, primary screen, FRG1 inhibition for FSHD, cell-based, C2C12 myotubes, firefly/Renilla luciferase, luminescence (AID 1084). The conditions noted are these: higher = more signal, called active from +8 up or from −8 down.
Assay [9] in a line: binders of probe aFST on microarray, primary screen, stem cell growth factor project, biochemical, small-molecule microarray, fluorescence 635/667 (AID 1086).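 Also: score merges 667 nm fluorescence with signal-to-noise of each printed compound spot.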 The settings on record: higher = more signal.
Assay [10] is described as follows: binders of probe aHhip on microarray, primary screen, stem cell growth factor project, biochemical, small-molecule microarray, fluorescence 635/667 (AID 1087).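 Also: score merges spot fluorescence at 667nm with spot signal to noise ratio.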 The conditions noted are these: higher = more signal.
Assay [11] concerns PRMT1 (protein arginine N-methyltransferase 1). As to the kind of experiment: PRMT1 binders on small-molecule microarrays, primary screen, biochemical, small-molecule microarray, 635 nm fluorescence (AID 1088).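 Also: binding of Prmt1 protein to compounds spotted on small-molecule microarray slides.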 The conditions noted are these: small-molecule microarray binding, higher = more signal.
A short description of assay [12]: yeast growth modulation, basal conditions, primary screen, YJM789 clinical isolate, OD600, 24 h (AID 1089).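 Also: growth of clinical yeast isolate S. cerevisiae YJM 789 seeded 1000 cells per well; test concentration not given here.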 The conditions noted are these: S. cerevisiae YJM789 growth, higher = more signal, called active from +8 up or from −8 down.
Assay [13] can be described thus: fission yeast growth modulation, primary screen, strain 972, OD600, 24 h, no modulator (AID 1090).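 Also: basal condition with compound alone and no growth modifier present; test concentration not given here.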 The settings on record: S. pombe 972 growth, higher = more signal, called active from +8 up or from −8 down.
Assay [14] is described as follows: S. cerevisiae growth modulation with rapamycin, primary screen, strain BY4716, OD600, 96 h (AID 1091). Also: test concentration not given here. The settings on record: higher = more signal, called active from +8 up or from −8 down.
Assay [15] deals with Torsin-1A-interacting protein 2 (Homo sapiens) (UniProt Q8NFQ8). As to the kind of experiment: LULL1 binders on small-molecule microarray, primary screen, cell lysate, human LULL1 lysate, 635/667 nm fluorescence (AID 1092).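 Also: probe is lysate of COS7 cells overexpressing human LULL1; score merges per-feature 667 nm fluorescence with signal-to-noise.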 The conditions noted are these: hLULL1 lysate binding, 635 nm fluorescence, higher = more signal.
Chain of Torsin-1A-interacting protein 2 (Homo sapiens) (Q8NFQ8 whole entry, looked up): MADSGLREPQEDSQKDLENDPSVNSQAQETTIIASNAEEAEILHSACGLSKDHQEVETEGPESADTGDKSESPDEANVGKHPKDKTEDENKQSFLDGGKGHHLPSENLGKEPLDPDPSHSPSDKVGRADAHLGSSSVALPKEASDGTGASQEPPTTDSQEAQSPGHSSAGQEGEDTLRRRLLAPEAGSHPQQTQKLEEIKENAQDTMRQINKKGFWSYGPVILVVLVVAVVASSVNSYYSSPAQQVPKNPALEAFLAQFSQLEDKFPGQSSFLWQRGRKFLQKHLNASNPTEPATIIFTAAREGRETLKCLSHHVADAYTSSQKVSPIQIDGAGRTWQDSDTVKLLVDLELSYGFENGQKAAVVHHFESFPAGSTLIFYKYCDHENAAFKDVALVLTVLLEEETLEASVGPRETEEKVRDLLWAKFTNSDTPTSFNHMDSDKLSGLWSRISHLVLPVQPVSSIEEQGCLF
Assay [16] in a line: E. coli growth modulation, two-sided OD650, primary screen, E. coli filamentation project, strain DRC41, 24 h (AID 1093).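 Also: MC1000 strain lacking acrAB efflux and sulA so SOS filamentation is blocked; test concentration not given here.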 The conditions noted are these: OD650, 24 h, higher = more signal, called active from +8 up or from −8 down.
A short description of assay [17]: small-molecule microarray binders of probe aLefty2, primary screen, biochemical, biotinylated probe, 635/667 nm fluorescence (AID 1094).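 Also: score merges spot fluorescence near 667 nm with spot signal-to-noise ratio.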 The conditions noted are these: higher = more signal.
Assay [18] has as its system Noggin (protein binding on small-molecule microarray). As to the kind of experiment: Noggin binders on small-molecule microarray, primary screen, biochemical, 635/667 nm fluorescence (AID 1095).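 Also: score merges 667 nm feature fluorescence with signal to noise over triplicate slides.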 The settings on record: 635 nm fluorescence, higher = more signal.
The target of assay [19] is Neurogenic locus notch homolog protein 3 (Homo sapiens) (UniProt Q9UM47). As to the kind of experiment: NOTCH3 binders on small-molecule microarray, primary screen, biochemical, 635/667 nm fluorescence (AID 1096). The settings on record: NOTCH3 binding, 635 nm fluorescence, higher = more signal.
Assay [20] in a line: small-molecule microarray binders of probe aEGFR, primary screen, biochemical, biotinylated probe, 635/667 nm fluorescence (AID 1097).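 Also: probe is a biotinylated anti-EGFR antibody binding compounds printed on slides; score combines fluorescence near 667 nm and signal to noise of each spot.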 The conditions noted are these: higher = more signal.

The values that follow come from PubChem BioAssay.

Active and inactive are the calls of the source.

As for `CCCN1C(=O)[C@]2(Cc3ccccc31)N=C(c1ccc(OCCCO)cc1)O[C@@H]2c1ccccc1`, the composite z-score in assay [1] was 0.552; in assay [2] it was 0.176; in assay [3] it was 0.0732; in assay [4], -0.139; in [5], 0.118; in assay [6], 1.3. Further, the composite z-score is 1.23 in assay [7]; 0.311 in assay [9]; 0.22 in assay [10]; 1.55 in assay [11]; 2.74 in [15]; -0.0391 in [17]. Also, the values for the composite z-score in [18], in assay [19] and in [20] were 1.66, 1.03 and -0.139, respectively. The z-score in assay [8] is -1.9 (inactive); in [12] it was -1.49 (inactive); in assay [13] it was -2.93 (inactive); in assay [14], 1.44 (inactive); in assay [16] it was -0.0411 (inactive).

On to `C=C[C@@H](OC)[C@H](OC(=O)Nc1ccc(OC)cc1)c1ccc(O)c(F)c1`, for which the composite z-score in assay [1] is -0.122; in [2], 1.6; in [3] it was -0.142; in [4], -0.528; in assay [5], -1.25; in assay [6], 0.749. In addition, the composite z-score was 1.15 in assay [7]; -0.39 in [9]; -0.0994 in [10]; 0.882 in [11]; 1.16 in assay [15]; -0.183 in assay [17]. Moreover, the composite z-score in assay [18] was 0.638; in [19] it was 0.0981; in assay [20], -0.199. Besides, the z-score is 3.87 (inactive) in [8]; -1.48 (inactive) in assay [12]; -4.59 (inactive) in assay [13]; 0.144 (inactive) in assay [14]; 1.19 (inactive) in assay [16].

In the case of `COc1cccc(C)c1NC(=O)O[C@H]1[C@H](OC(=O)Nc2ccccc2-c2ccccc2)[C@H](OC(=O)Nc2ccccc2-c2ccccc2)[C@@H](OC)O[C@@H]1CO`, the composite z-score was -0.205 in [1]; 0.0513 in assay [2]; 0.137 in assay [3]; 0.542 in assay [4]; 1.46 in assay [5]; 1.46 in assay [6]. In addition, the composite z-score was 1.14 in assay [7]; 1.48 in [9]; -0.219 in assay [10]; 1.54 in assay [11]; 3.18 in [15]; 0.225 in [17]. The figures for the composite z-score in assay [18], in assay [19] and in assay [20] were 1.14, 1.07 and -0.0824, respectively. The z-score in assay [8] is 0.379 (inactive); in assay [12], 1.24 (inactive); in assay [13], 0.671 (inactive); in [14] it was 5.69 (inactive); in assay [16] it was 0.0918 (inactive).

For `CCOc1cc(C(O)C2C=CC3C(=O)NC(=O)C3N2Nc2ccc(Cl)cc2Cl)ccc1O` (stereo not given), the composite z-score in assay [1] was 0.0596; in assay [2] it was -0.565; in [3], 0.042; in assay [4], -0.246; in [5], -0.463; in [6] it was -0.226. For the same molecule, the composite z-score in assay [7] was -0.885; in assay [9] it was 0.0054; in assay [10], -0.297; in assay [11], -1.54; in assay [15] it was 0.0486; in assay [17], 0.0717. Also, the composite z-score is -0.26 in assay [18], -1.31 in [19] and -0.16 in assay [20]. The z-score was 0.59 (inactive) in assay [8]; -1.36 (inactive) in assay [12]; -1.29 (inactive) in assay [13]; 0.339 (inactive) in assay [14]; -0.847 (inactive) in assay [16].

For `CC(C)c1ccc(NN2C(C(O)c3ccc(F)cc3)C=CC3C(=O)N(c4ccccc4)C(=O)C32)cc1` (stereo not given), the composite z-score in assay [1] was -0.26; in assay [2] it was 0.25; in assay [3] it was 0.187; in assay [4], 1; in assay [5] it was 1.55; in [6], 1.28. The composite z-score in assay [7] was 1.04; in [9] it was 1.25; in assay [10] it was -0.118; in assay [11], 1.47; in assay [15], 3.57; in assay [17] it was -0.0865. For the same molecule, the composite z-score in [18] was -0.101; in [19], 1.03; in assay [20], 0.0182. Further, the z-score in assay [8] was -0.38 (inactive); in assay [12] it was 1.22 (inactive); in assay [13], 0.842 (inactive); in assay [14] it was 0.159 (inactive); in [16], -1.01 (inactive).
